Results filed as inconclusive are left out. Activity calls are given as the source filed them. Rule for the calls: active = hit-call score of the fitted dose curve at least 0.9, where 1 is the maximum; inconclusive = response in the unintended direction; inactive = score below 0.9.

This assay can be described thus: ATG_M_32_TRANS: Attagene TRANS-FACTORIAL HepG2 Assay for M32 Transcription Factor (Internal Marker) (AID 2282984). To be noted: HepG2 Attagene TRANS M32 internal marker reporter. The procedure: ATG_TRANS is a cell-based, multiplexed-readout assay that uses HepG2, a human liver cell line, with measurements taken at 24 hours after chemical dosing in a 24-well plate.ATG_M_32_TRANS is one of 30 assay component(s) measured or calculated from the ATG_TRANS assay. It is designed to make measurements of mRNA induction, a form of inducible reporter, as detected with fluorescence intensity signals by Reverse transcription polymerase chain reaction (RT-PCR) and Capillary electrophoresis technology.Data from the assay component ATG_M_32_TRANS was analyzed into 1 assay endpoint. This assay endpoint, ATG_M_32_TRANS, was analyzed in the positive analysis fitting direction relative to DMSO as the negative control and baseline of activity. Using a type of inducible reporter, measures of mRNA for gain-of-signal activity can be used to understand the background control at the transcription factor-level as they relate to the gene . Furthermore, this assay endpoint can be referred to as a secondary readout, because this assay has produced multiple assay endpoints where this one serves a background control function. To generalize the intended target to other relatable targets, this assay endpoint is annotated to the background measurement intended target family, where the subfamily is internal marker.
Human liver HepG2 cells are transiently transfected with multiple reporter transcription units (MRTUs) in 6-well plates using FuGene 6 reagent (Roche; 3 ml FuGene/1 mg DNA). The MRTU constructs are regulated by a cis-regulating element (promoter). […] A major difference between the CIS and TRANS system is that in CIS activities of endogenous TFs are measured, whereas the TRANS assay evaluates changes in activities of exogenous, chimeric NR-Gal4 proteins. […] At the end of 24 hour incubation, total RNA was isolated using TriZol reagent (Invitrogen). The isolated RNA is then reverse-transcribed using oligo(dT) primer and Mo-MLV reverse transcriptase (Invitrogen) with DNAse I (Ambion) treatment for 30 min. The one-tenth of the produced cDNA was amplified by PCR using Taq DNA polymerase (Invitrogen) and two reporter sequence-specific primers. The PCR products were fluorescently labeled by primer extension with 6-arboxyfluorescein (6-FAM) 5'-labeled reporter sequence-specific primer (2 min at 95 C, 20 s at 68 C and 10 min at 72 C) and these products were digested with 5U of HpaI (New England Biolabs) for 2h at 37 C. The fragments were purified using Qiaquick PCR columns (Qiagen), analyzed on an ABI 3130xL genetic analyzer (Applied Biosystems) with peak positions identified by using a set of X-rhodamine (ROX)-labeled MapMarker1000 molecular weight standards (BioVentures). The raw capillary electrophoresis data was processed using Attagraph software (Attagene).
`NC(N)=O`: the compound was called inactive.

For the compound `OC(CCl)CCl`, the outcome was inactive.

On to `Cn1cc[nH]c1=S`, for which the compound was classed as inactive.

Consider `OCCNCCO`, for which the compound was classed as inactive.

In the case of `OCc1ccccc1`, the call was inactive.

As to `CCCCCCCCCCCCCCCCOS(=O)(=O)O`, the result was inactive.

For the compound `NC(=O)N(O)[C@@H]1COc2cc(OCc3ccccc3)ccc21`, the compound was called inactive.

With `O=C(NO)C1(NS(=O)(=O)c2ccc(Oc3ccc(F)cc3)cc2)CCOCC1`, the compound was called inactive.

`O=S1(=O)CCCO1`: the outcome was inactive.

Take `FC(F)(F)C(F)(F)C(F)(F)C(F)(F)C(F)(F)C(F)(F)I`: the call was inactive.

Consider `Cc1ccc(S(=O)(=O)NC(=O)NN2CCCCCC2)cc1`, for which the result was inactive.

Turning to `c1ccc2c(c1)-c1cccc3c1c-2cc1ccccc13`, the compound was called inactive.

Regarding `O=C(O)c1cccc(C[C@@H]2COc3ccc(OCc4nc5cc(F)ccc5s4)cc3[C@@H]2O)c1`, the outcome was inactive.

With `OC(O)(C(F)C(O)(O)C(F)(F)F)C(F)(F)F`, the compound was called inactive.

Regarding `CCCOc1ccc(S(=O)(=O)N2CCN(CC)CC2)cc1-c1nc2c(CC)n(Cc3ccccn3)nc2c(=O)[nH]1`, the result was inactive.

As to `CCCCCOC(C)=O`, the outcome was inactive.

Consider `C=CCc1cc(S(=O)(=O)c2ccc(O)c(CC=C)c2)ccc1O`, for which the compound was classed as inactive.

As to `O=C1CN(N=Cc2ccc([N+](=O)[O-])o2)C(=O)N1`, the outcome was inactive.

As for `O=C(Cl)C(F)(F)C(F)(F)C(F)(F)C(=O)Cl`, the result was inactive.

With `Cc1ncc([C@@H](CCCCCCc2ccc3c(n2)NCCC3)CC(=O)O)cn1`, the result was inactive.

Take `CCc1ccc(O)c(C(C)(C)C)c1`: the compound was called inactive.

As to `c1ccc2cc3ccccc3cc2c1`, the outcome was inactive.

As to `CCn1nc(C)c2c1C(=O)NCC(c1ccc(O)cc1)=N2`, the compound was classed as inactive.

`O=S(=O)(O)CCC(F)(F)C(F)(F)C(F)(F)C(F)(F)C(F)(F)C(F)(F)F`: the result was inactive.

Consider `CCCC(CCC)C(=O)O`, for which the call was inactive.

With `CCCCCCCC/C=C\CCCCCCCC(=O)OC[C@@H](O)[C@H]1OC[C@H](O)[C@H]1O`, the outcome was inactive.

With `CCCCCCCCCCCCCCO`, the outcome was inactive.

Take `c1ccc2ncccc2c1`: the result was inactive.

As for `O=C(O)CO`, the call was inactive.

As to `CCOc1ccc2[nH]cc(C(=O)NCc3ccccc3)c(=O)c2n1`, the compound was called inactive.

As for `NCC(F)(F)C(F)(F)C(F)(F)C(F)(F)F`, the outcome was inactive.

As to `OC[C@H]1O[C@@](CO)(O[C@H]2O[C@H](CO)[C@@H](O)[C@H](O)[C@H]2O)[C@@H](O)[C@@H]1O`, the compound was classed as inactive.

As to `C[C@@H](Oc1ccc(CNC(=O)c2cccnc2Oc2ccc3c(c2)OCO3)c(F)c1)C(=O)O`, the result was inactive.

`CCCCCCCC1CCC(=O)O1` (stereo not given): the outcome was inactive.

Turning to `Cn1c(=O)c2[nH]cnc2n(C)c1=O`, the outcome was inactive.

With `S=P(N1CC1)(N1CC1)N1CC1`, the call was inactive.

Regarding `COc1cc(C(C)C)c2c(c1)S(=O)(=O)N(COc1cc(=O)n3cccc(OCCN4CCCCC4)c3n1)C2=O`, the compound was called inactive.

`CCN(CC)C(=S)SSC(=S)N(CC)CC`: the compound was called inactive.

In the case of `OCc1c[nH]c2ccccc12`, the result was inactive.

`c1ccc(C(O[C@@H]2CCCN(CCc3ccc4c(c3)OCO4)C2)c2ccccc2)cc1`: the call was inactive.

The values are drawn from PubChem BioAssay (EPA / NIEHS).
